This is part of a sample that, as a whole, favours compounds with a hit. Of some 83,000 tested, about 20% had one in any assay.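 Compound tested at a single concentration for 48 hours in 96-well plates; a percent growth value below 10 was scored as active.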 Unmarked numbers belong to inactive results. The source made the active and inactive calls.

The text below walks through data of PubChem BioAssay (NCI).

The first assay deals with A549/ATCC NSCLC. The assay can be described thus: NCI-60 one-dose screen, 48 h (100 = growth as untreated, 0 = no growth, -100 = all killed). The following applies: 10 µM unless noted.
As to `C#Cc1ccccc1NC(=O)c1sc2nc3c(cc2c1N)CCCCC3`, the growth is 99.2%. In the case of `O=C1[C@@H](OS(=O)(=O)CC(F)(F)F)[C@H](c2ccc(F)cn2)N1c1cc2c3ccccc3ccc2c2ccccc12`, the growth is 82.5%. As to `CC(C)CSc1nc(Nc2ccccc2)c(C#N)c(-c2ccc(F)cc2)n1`, the growth was 21.4%.

The subject of another assay is 786-0 renal. The assay is described as above. The following applies: 10 µM unless noted.
With `Cc1cc2ccccc2c[n+]1CC(=O)c1ccc(-c2ccccc2)cc1`, the growth is 65.9%. Same read-out and setting: as for `COC(=O)c1ccc2c(c1)n(Cc1ccc3ccccc3c1)c[n+]2Cc1ccc2ccccc2c1`, the figure is 70.3%; as for `Cc1c(Cl)cccc1NC(=O)c1sc2nc3c(cc2c1N)CCCCC3`, 32.1%; as for `C=C1C(=O)O[C@H]2[C@H]1CC/C(COC(=O)c1cn(C)c3ccccc13)=C\CC[C@@]1(C)O[C@@H]21`, -63% (active). The same measure, in the same setting: as for `Sc1cccc2cccnc12`, the figure is 31.5%; as for `O=C(CCl)N1CCCc2ccccc21`, 104%; as for `Cc1cccc(C)c1NC(=O)CN(CC(C)C)CC(O)COc1ccccc1` (centres undefined), 78.6%. Turning to `OCCNc1nc(NCCO)nc(Nc2ccc(C3=NN(c4cc(Cl)cc(Cl)c4)C(c4ccc(Cl)cc4)C3)cc2)n1` (centres undefined), the growth was -19.6% (active).

Turning to `CC(C)(C)c1nn(-c2ccccc2)c2c1COCN2Cc1ccc(Cl)cc1`, the growth is 90%. On the same count and under the same terms, as for `NS(=O)(=O)c1ccc(N2Cc3cc(Cl)ccc3OC3=C2C(=O)N(CC2CCCCC2)C3=O)cc1`, the figure is -84.7% (active). The same measure, in the same setting: as for `C#C[C@@]1(O)[C@@H](CO)O[C@@H](n2cc(-c3ccco3)c3c(N)ncnc32)[C@@H]1O`, the figure is 85.6%; as for `NC(=O)CN1C(=O)c2ccccc2C1=O`, 102%.

Regarding `CC1CCCN(CCCCCOc2ccc3oc4ccc(Cl)cc4c(=O)c3c2)C1` (centres undefined), the growth was 68.2%. Still for that read-out and setting: the figure for `O=c1[nH]c(-c2cccc(F)c2)cc2cc(F)ccc12` is 44.2%; for `O=C(O)COc1ccc2c(=O)c3sc4c(=O)c5ccccc5c(=O)c4c3c(=O)c2c1` it is 70.9%; for `CCOC(=O)/C=C1\SC(=Nc2ccc(C#N)cc2)N(CCN2C(=O)/C(=C/C(=O)OCC)SC2=Nc2ccc(C#N)cc2)C1=O` it is 48.5%. On the same count and under the same terms, as for `COC(=O)/C=C1\SC(=Nc2ccc(F)cc2)N(CCc2c[nH]c3ccccc23)C1=O`, the figure is 104%; as for `CCN1CCN(Cc2ccc(NC(=O)c3cccc(C#Cc4cccc5[nH]nc(N)c45)c3)cc2C(F)(F)F)CC1`, -81.6% (active). Still for that read-out and setting: as for `CC[C@H](Nc1ncnc2nc[nH]c12)c1nc2cccc(CC(=O)c3ccc(C(=O)NO)cc3)c2c(=O)n1-c1ccccc1`, the figure is 98.9%; as for `CC(=O)OCC1OC(OC2C(COC(C)=O)OC(OCCC[S-])C(OC(C)=O)C2OC(C)=O)C(OC(C)=O)C(OC(C)=O)C1OC(C)=O.[Au+].c1ccc(CN2[CH-]N(Cc3ccccc3)C(c3ccccc3)=C2c2ccccc2)cc1` (centres undefined), 9.05% (active).

With `O=S(=O)(O)c1ccc(N=NSc2ccc3ccccc3c2)cc1`, the growth is 102%.

As for `C[C@H]1[C@H](C)CC[C@]2(C(=O)OCCOCCOCC[P+](c3ccccc3)(c3ccccc3)c3ccccc3)CC[C@]3(C)C(=CC[C@@H]4[C@@]5(C)CC[C@H](OC(=O)C(Cl)Cl)C(C)(C)[C@@H]5CC[C@]43C)[C@H]12`, the growth was -38.3% (active). The same measure, in the same setting: the figure for `O=c1c2ccccc2oc2ccc(OCCCCCN3CCCCCC3)cc12` is 78.5%; for `Nc1c(C(=O)Nc2ccccn2)sc2nc3c(cc12)C(=O)CCC3` it is 35.4%; for `COc1ccc(-n2cc(-c3ccc(Cl)c(Cl)c3)[nH]c2=O)cc1OC` it is 59.5%. Still for that read-out and setting: as for `Cc1ccc(C(=O)/C(=C/c2ccc([N+](=O)[O-])cc2)S(=O)Cc2ccccc2)cc1` (centres undefined), the figure is -49.5% (active); as for `C=CCn1c(CN2CCN(c3cc4c(cc3F)c(=O)c(C(=O)O)cn4C3CC3)CC2)n[nH]c1=S`, 95.6%. Same read-out and setting: the figure for `CC(=O)c1ccc(NC(=O)CSc2nnc(-c3cc(-c4ccc(C)cc4)nc4ccccc34)o2)cc1` is 3.06% (active); for `Cn1cc(-c2ccc3c(c2)ncn3-c2ccc(CC(=O)Nc3cc(C(C)(C)C)on3)cc2)cn1` it is 17.6%; for `CN(C)[C@@H]1C(=O)C(C(N)=O)=C(O)[C@@]2(O)C(=O)C3=C(O)c4c(O)cc(CN5CCc6ccccc6C5)c(Cl)c4C[C@H]3C[C@@H]12` it is -83.8% (active). Turning to `CC(=O)Oc1c2c(nc3c1c1ccccc1n3Cc1ccccc1)-c1ccccc1C2`, the growth is 91.8%.
